Measured values: PubChem BioAssay AID1117361 (Southern Research Institute, 2015)
Among all 3,600 compounds or so, about 900 (25%) were called active. No rule for the calls is given here. The list is a sample of the results. Entries that show only a call come without a potency. Potency and affinity values are given separately.

What follows are molecules tested against Protein Tat (Human immunodeficiency virus type 1 group M subtype B (isolate HXB2)) (UniProt P04608) (assay: HIV-1 Tat–TAR interaction blockers – biochemical, fluorescence polarization, FAM-labeled TAR RNA, counter-screen for Vif-APOBEC3G degradation inhibitor project, dose response (AID 1117361)). Conditions: Tat-TAR RNA binding; series mostly up to 100 µM.

SMILES	outcome
Cc1cc(C(=O)Nc2ccc(S(=O)(=O)Nc3onc(C)c3C)cc2)cs1	inactive
COC(=O)c1ccc(Cn2c(C)cc(C)[n+]2C)o1	inactive
CCOc1ccc2nc(SCc3ccc(C(=O)OC)o3)[nH]c2c1	inactive
COc1ccccc1N1CCN(C(=O)c2ccoc2C)CC1	inactive
COc1ccc(S(=O)(=O)N2CCN(C(=O)c3cc4c(s3)CCC4)CC2)cc1	inactive
O=C(c1ccco1)N(CCC(c1ccccc1)c1ccco1)Cc1ccc(F)cc1 (configuration not stated)	inactive
Cc1cccc(OCCC(=O)Nc2c(C)n(C)n(-c3ccccc3)c2=O)c1	inactive
Cc1c(NC(=O)COC(=O)c2ccccc2Cl)c(=O)n(-c2ccccc2)n1C	inactive
CCOC(=O)Nc1cc(C)c(Cl)cc1OC	inactive
CC(C)(C)NC(=O)c1cc([N+](=O)[O-])ccc1N1CCCCC1	inactive
Nc1cc(C(=O)O)ccc1N1CCCCC1	inactive
Cc1ccc(Cn2c(SCC(C)C)nc3c2c(=O)n(C)c(=O)n3C)cc1	inactive
CCn1c(C)cc(=S)c2ccccc21	inactive
O=C(Cn1c2[n+](c3ccc(C(F)(F)F)cc31)CCCCC2)Nc1c(F)cccc1F	inactive
CCN(CC(=O)Nc1ccc(NC(C)=O)cc1)C(=O)C1CCCC1	inactive
Cc1ccc(C(=O)Nc2nc(=O)n(C(=O)c3ccccc3C)s2)cc1	inactive
CCS(=O)(=O)c1ccc2oc(Nc3cccc(OC)c3)nc2c1	inactive
Cc1nn(Cc2ccccc2)c(C)c1NC(=O)Cn1nc([N+](=O)[O-])c(Cl)c1C	inactive
O=c1[nH]nc(Cc2ncc(C(F)(F)F)cc2Cl)c2ccccc12	inactive
N#Cc1nc(COc2ccc(Cl)cc2Cl)oc1N1CCOCC1	inactive
COc1ccc(N2CCN(c3oc(COc4ccc(Cl)cc4Cl)nc3C#N)CC2)cc1	inactive
O=C1CN(C(=O)CSc2nnc(C3CC3)n2-c2ccccc2)c2ccccc2N1	inactive
Cc1nc(Nc2ccc(S(N)(=O)=O)cc2)sc1C(=O)Nc1ccccc1	inactive

SMILES	outcome
O=C(Nc1cnccn1)c1csc2ccccc12	inactive
Clc1ccc2c(c1)nc1n2CCCC1	inactive
COc1ccc(CCNS(=O)(=O)CCNC(=O)c2ccc3c(c2)OCO3)cc1	inactive
O=C1NCC(O)=C1C=NC12CC3CC(CC(C3)C1)C2	inactive
CCn1ncc(/C=N/NS(=O)(=O)c2ccc(Cl)cc2)c1C	inactive
C=CCN(CC=C)S(=O)(=O)c1ccc(C(=O)Nc2nnc(COC)o2)cc1	inactive
Cc1cccc(OCc2nc(C)cc(=O)[nH]2)c1	inactive
O=C(CNC(=O)c1ccc(Cl)cc1Cl)OCc1nnc(-c2ccccc2Br)o1	inactive
Clc1ccc(-c2ccc(SCc3ccccn3)nn2)cc1	inactive
CCCOc1ccccc1C1CC(=O)NC2=C1C(=O)CCC2 (configuration not stated)	inactive
COc1ccccc1-c1nnc(SCC(=O)NCc2c(C)c(Cl)cc(C(C)C)c2O)o1	inactive
O=C(Cn1c(=O)[nH]c2ccccc2c1=O)N1CCN(c2cccc(Cl)c2)CC1	inactive
N#CC(C(=O)NCc1ccco1)c1nc2ccccc2nc1N1CCOCC1 (configuration not stated)	inactive
Cc1ccnc(-n2c(CCN3C(=O)c4ccccc4C3=O)nc3ccccc3c2=O)c1	inactive
CC(C)C(NC(N)=O)C(=O)NC1CCCCC1 (configuration not stated)	inactive
O=C(O)c1cccc(CSc2nnc(COc3ccccc3)o2)c1	inactive
COc1cc2c(cc1OC)C(=O)C(Br)CC2 (configuration not stated)	inactive
COc1cc(NC(=O)NCCN2CCN(c3ccc(Cl)cc3)CC2)ccc1C	inactive
Cc1ccc(NS(=O)(=O)c2ccc(OCC(=O)Nc3cccc([N+](=O)[O-])c3)c(C)c2)cc1	inactive
COc1cc(CCC(=O)Nc2cccc(C(F)(F)F)c2)cc(OC)c1OC	inactive
CCNC(=S)Nc1ccc(N(c2ccccc2)C(C)C)cc1	inactive
O=C(Cn1cnc2c(nnn2Cc2ccc(Cl)cc2)c1=O)NCc1ccco1	inactive
CCOC(=O)c1cc2c(n(-c3ccccc3)c1=O)CC(C)(C)CC2=O	inactive

SMILES	outcome
CC1Cc2ccccc2N1C(=O)C1CCN(S(=O)(=O)Cc2ccccc2)CC1 (configuration not stated)	inactive
CC1Cc2ccccc2N1Cc1nc2cc(C(F)(F)F)ccc2c(=O)[nH]1 (configuration not stated)	inactive
CCOc1cccc(C(=O)Nc2ccccc2OC(F)F)c1	inactive
CCC1(CC)C(=O)NC(=O)NC1=NCCc1ccc(O)cc1	inactive
Cc1noc(C)c1S(=O)(=O)Nc1ccc2c(c1)C(=O)N([C@@H](C)CO)C[C@H](C)[C@@H](CN(C)Cc1ccc(C(F)(F)F)cc1)OCCCC[C@H](C)O2	inactive
COc1cccc(-c2nc(-c3cccs3)no2)c1	inactive
CCCCCOc1ccc(C2C(C(C)=O)=C(C)Nc3ncnn32)cc1OC (configuration not stated)	inactive
Cc1ccc(NC(=O)CCCCCC2NC(=O)NC2C)cc1 (configuration not stated)	inactive
N#Cc1ccccc1NC(=O)CNc1ccc(Cl)c(C(F)(F)F)c1	inactive
CC1CC(C)CN(C(=O)CSCC(=O)O)C1 (configuration not stated)	inactive
CC(C)C(c1nnnn1C1CCCCC1)N1CCN(c2ncccn2)CC1 (configuration not stated)	inactive
O=C(CSc1c(Cl)cccc1Cl)N1CCC(c2nc3ccccc3s2)CC1	inactive
CCN1CCC(=NNC(=O)CC23CC4CC(CC(C4)C2)C3)CC1	inactive
CCCCCCNS(=O)(=O)c1ccccc1Br	inactive
CCCC1(C(=O)O)NC(c2ccc(OC)cc2O)C2C(=O)N(c3ccc(OC)cc3)C(=O)C21 (configuration not stated)	inactive
Cc1cccc2sc(NNC(=O)c3ccc(S(=O)(=O)N4CC(C)CC(C)C4)cc3)nc12 (configuration not stated)	inactive
Cc1cc(NC(=O)CC(CN(C)S(=O)(=O)c2ccccc2)c2ccccc2)no1 (configuration not stated)	inactive
Cc1occc1-c1nnc(SCC(=O)N(C)C)o1	inactive
COc1cccc(-c2nnc(SCC(=O)N3CCOCC3)o2)c1	inactive
COc1ccc(N(C(=O)c2ccccc2OC)C2C=CS(=O)(=O)C2)c(OC)c1 (configuration not stated)	inactive
COc1ccc(S(=O)(=O)N(CC(=O)O)c2ccccn2)cc1	inactive
Cn1ccnc1Sc1ccc(/C=N/NC(=O)c2ccccc2O)cc1[N+](=O)[O-]	inactive
O=[N+]([O-])c1ccccc1NC(=S)N/N=C/c1ccc(O)c(O)c1	inactive

SMILES	outcome
Cc1cc(NC(=O)Cn2cnc3c(nnn3-c3cccc(F)c3)c2=O)no1	inactive
C/C(=N\OCC(=O)NC12CC3CC(CC(C3)C1)C2)c1cc2ccccc2o1	inactive
CC1CCC(NC(=O)CCS(=O)(=O)c2ccc3c(c2)CCN3C(=O)C2CC2)CC1 (configuration not stated)	inactive
CN1CCN(NC(=O)c2ccc(S(=O)(=O)N3CC4(C)CC3CC(C)(C)C4)cc2)CC1 (configuration not stated)	inactive
COc1cc(NC(=O)CCn2c(=O)[nH]c3ccsc3c2=O)cc(OC)c1	inactive
O=C(O)CCCCC1SCC2NC(=O)NC21 (configuration not stated)	inactive
CCCN(CCC)CCCNC(=O)c1cn(CCOC)c(=O)c2c1c1ccccc1n2C	inactive
Cc1cc(NC(=O)C2CCCC2)n(-c2nc3ccccc3[nH]2)n1	inactive
O=C1CCCCC1Oc1ccc2ccc(=O)oc2c1 (configuration not stated)	inactive
Cc1cc(-c2[nH]nc3c2C(c2cccc(O)c2)C(C#N)=C(N)O3)c(C)s1 (configuration not stated)	inactive
CSc1ccc(C2C(C#N)=C(N)Oc3c2ccc(=O)c2c(C)oc(C)c32)cc1 (configuration not stated)	inactive
N=C(N)c1ccc(N=Nc2c(O)ccc3c2[nH]c2ccccc23)cc1	inactive
CCOC(=O)c1cc2ccc(OC)c(OC)c2c(=O)s1	inactive
CCOC(=O)CSc1nc(CC)nc2ccccc12	inactive
CC(c1nnnn1C1CCCCC1)N(Cc1ccccc1)Cc1cccnc1 (configuration not stated)	inactive
Cc1cccc(C(=O)Nc2nnc(Cc3c[nH]c4ccccc34)s2)c1	inactive
CC(=O)c1ccc(S(=O)(=O)Nc2cccc(-c3ccc(N4CCOCC4)nn3)c2)cc1	inactive
CCNS(=O)(=O)c1ccc(-c2ccc(-n3cnnn3)cc2)cc1	inactive
CCC(C)n1c(-c2cccc(S(=O)(=O)N3CCOCC3)c2)n[nH]c1=S (configuration not stated)	inactive
O=C(Oc1cccnc1)c1ccc(Cl)cc1	inactive
Cc1ccc(S(=O)(=O)N2CCCC2C(=O)N(C)Cc2cccs2)cc1 (configuration not stated)	inactive
Cc1cc(O)c(C(C)C)cc1NC1=NS(=O)(=O)c2ccccc21	inactive
CCCCS(=O)CC(O)COCC (configuration not stated)	inactive

SMILES	outcome
Cc1cc(Cl)c(S(=O)(=O)NCC2CCCO2)cc1OCC(=O)NC1CCCCC1 (configuration not stated)	inactive
CC(C)(C)c1ccccc1OCCOCCSc1ncccn1	inactive
O=C(CCCc1ccccc1)N1CCN(c2ccc([N+](=O)[O-])cc2)CC1	inactive
CC(C)OC(=O)/C(=C\C=C\c1ccccc1)NC(=O)c1ccccc1	inactive
O=C(CCc1ccc(S(=O)(=O)N2CCOCC2)cc1)OCc1nc2ccccc2s1	inactive
O=C1c2ccccc2C(Nc2ccc(F)c(Cl)c2)N1c1ccccn1 (configuration not stated)	inactive
CCn1c(SCC(=O)n2c(C)c(C)c3ccccc32)nnc1-c1ccco1	inactive
CCCCC(=O)Nc1ccc(NC(=O)c2ccc3c(c2)OCO3)cc1OC	inactive
NC(=O)c1ccccc1NC(=O)/C=C/c1ccc(Cl)cc1	inactive
CCn1c(-c2csc(-c3ccc(Cl)cc3)n2)n[nH]c1=S	inactive
COc1ccc(N2CCC(CNS(=O)(=O)c3cccc(C(F)(F)F)c3)C2)cc1 (configuration not stated)	inactive
COc1ccc(NC(=O)CN2CCN(c3ccc(F)cc3)CC2)cc1Cl	inactive
COc1ccc(-c2nc(C#N)c(NCc3ccccc3Cl)o2)cc1OC	inactive
O=C(c1cccc(C(F)(F)F)c1)C1CCCN(C(=O)CCCN2CCCC2=O)C1 (configuration not stated)	inactive
CCc1nnc(NC(=O)c2ccc(-c3ccccc3Cl)o2)s1	inactive
CCOC(=O)C1CC(CN2C(=O)c3ccccc3C2=O)OC1=O (configuration not stated)	inactive
CCOC(=O)c1c(C)nn(Cc2cccc(Cl)c2)c1N	inactive
Nc1ncnc2c1cnn2C1CCCCC1	inactive
COc1ccccc1N1CCN(CCc2n[nH]c(=S)n2-c2ccccc2)CC1	inactive
S=c1[nH]nc(COc2ccc(Cl)cc2)n1Cc1ccccc1	inactive
